# Several values for one entry are separate records, joined by “and”; a condition that tells them apart may be missing. Identical values can stand only once. Records with an inconclusive call do not appear. A call without a number means that no potency is given here. Where a structure was tested more than once in an assay, its records may differ in their call. Activity calls are given as the source filed them. Unless noted, calls follow the shape of the dose curve; as a rule, active = well fitted curve in the direction sought with a large enough effect; inconclusive = small, poorly fitted or top-dose-only effect, or another doubt; inactive = no such curve, though single readings can be large; an effect the other way counts as inactive or inconclusive.
# What was measured:
# [1] = Primary qHTS for small molecule stabilizers of the endoplasmic reticulum resident proteome: Secreted ER Calcium Modulated Protein (SERCaMP) assay (AID 1508630)
# In short: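 GLuc-SERCaMP-expressing SH-SY5Y cells, pretreated 16 h with compound, are challenged with thapsigargin to empty ER calcium stores; after 4 h, coelenterazine is added directly to the medium and luminescence is imaged.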
# [2] = Cell Viability qHTS for small molecule stabilizers of the endoplasmic reticulum resident proteome (AID 1508629); conditions: cell viability counter-screen, 100 nM thapsigargin for final 4 h;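 also: human SH-SY5Y neuroblastoma cells carrying the GLuc-SERCaMP reporter; compound exposure about 46 h in total before the viability read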
# [3] = A High-Content qHTS Against Drug Library for the Identification of Small Molecules that Inhibit DYT1 Early Onset Primary Dystonia-Associated Cell Pathology (AID 1645839; calls by dose curve)
# In short: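 Readout: %pathology, the punctate EGFP-TorsinA distribution from imaging, as the primary channel and cell count as the toxicity counterscreen. HEK293 Flp-In cells expressing delE TorsinA were induced with tetracycline and treated with compound for 48 h.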
# [4] = biological target: Cytochrome P450 2D6 (Homo sapiens) (UniProt P10635); assay: Cytochrome P450 family 2 subfamily D member 6 (CYP2D6) small molecule antagonists: luciferase biochemical (cell-free) qHTS assay (AID 1645840; active = well fitted curve in the direction sought with a large enough effect in the repeat runs; an effect the other way counts as inactive or inconclusive; also: nearly all actives have a fitted effect of over 55% in size; also: potency is read from the fitted curve at half-maximal effect)
# Sequence of Cytochrome P450 2D6 (Homo sapiens) (P10635 whole entry, looked up): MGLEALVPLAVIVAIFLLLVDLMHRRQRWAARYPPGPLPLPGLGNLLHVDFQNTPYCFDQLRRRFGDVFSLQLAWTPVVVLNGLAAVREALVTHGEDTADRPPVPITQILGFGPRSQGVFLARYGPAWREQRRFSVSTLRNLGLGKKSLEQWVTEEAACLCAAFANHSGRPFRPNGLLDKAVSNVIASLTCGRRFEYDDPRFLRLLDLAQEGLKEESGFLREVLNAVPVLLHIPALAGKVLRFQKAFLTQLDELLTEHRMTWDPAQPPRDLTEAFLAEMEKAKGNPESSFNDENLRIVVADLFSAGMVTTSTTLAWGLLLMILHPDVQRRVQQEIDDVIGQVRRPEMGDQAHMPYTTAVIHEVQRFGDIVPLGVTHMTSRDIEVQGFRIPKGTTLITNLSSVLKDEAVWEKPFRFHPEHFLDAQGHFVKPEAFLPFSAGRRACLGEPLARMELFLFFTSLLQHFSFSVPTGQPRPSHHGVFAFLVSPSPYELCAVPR
# In short: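 P450-Glo luminescent screen: recombinant CYP2D6 enzyme–proluciferin substrate mix preincubated with compound 10 min at room temperature, then NADPH regeneration added for 1 h at room temperature. Detection reagent added for 20 min; luciferin light read as relative luminescence units.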
# [5] = biological target: Cytochrome P450 2C9 (Homo sapiens) (UniProt P11712); assay: Cytochrome P450 family 2 subfamily C member 9 (CYP2C9) small molecule antagonists: luciferase biochemical (cell-free) qHTS assay (AID 1645842; active = well fitted curve in the direction sought with a large enough effect in the repeat runs; an effect the other way counts as inactive or inconclusive; also: nearly all actives have a fitted effect of over 55% in size; also: potency is read from the fitted curve at half-maximal effect)
# Sequence of Cytochrome P450 2C9 (Homo sapiens) (P11712 whole entry, looked up): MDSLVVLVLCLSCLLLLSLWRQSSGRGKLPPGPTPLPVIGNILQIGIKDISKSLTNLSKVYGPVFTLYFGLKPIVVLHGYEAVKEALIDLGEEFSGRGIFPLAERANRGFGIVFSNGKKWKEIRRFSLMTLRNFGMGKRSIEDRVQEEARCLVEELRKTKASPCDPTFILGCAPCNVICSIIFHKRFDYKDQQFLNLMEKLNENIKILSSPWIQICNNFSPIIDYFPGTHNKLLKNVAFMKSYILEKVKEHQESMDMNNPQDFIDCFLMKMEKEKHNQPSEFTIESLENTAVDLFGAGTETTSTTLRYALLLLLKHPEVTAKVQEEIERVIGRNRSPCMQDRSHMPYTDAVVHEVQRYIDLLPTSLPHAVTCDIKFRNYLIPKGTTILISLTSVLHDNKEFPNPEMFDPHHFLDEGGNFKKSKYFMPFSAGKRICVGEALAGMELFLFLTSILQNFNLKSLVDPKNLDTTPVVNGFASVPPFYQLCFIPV
# In short: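 Luminescence, after 20 min with luciferin detection reagent, reflected CYP2C9 turnover during a 1 h NADPH-driven reaction at 37C. Enzyme-substrate mix contained 0.4% bovine serum albumin and was preincubated with compound 10 min at room temperature.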
# Papain (Carica papaya) = Papain (Carica papaya) (UniProt P00784); assay: Primary qHTS assay for inhibitors of the protease papain (AID 1645873);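 also: papain turnover of Z-FR-AMC read as the AMC fluorescence gain over 10 min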; also: potency is read from the fitted curve at half-maximal effect
# Sequence of Papain (Carica papaya) (P00784 whole entry, looked up, the tested form may be a part): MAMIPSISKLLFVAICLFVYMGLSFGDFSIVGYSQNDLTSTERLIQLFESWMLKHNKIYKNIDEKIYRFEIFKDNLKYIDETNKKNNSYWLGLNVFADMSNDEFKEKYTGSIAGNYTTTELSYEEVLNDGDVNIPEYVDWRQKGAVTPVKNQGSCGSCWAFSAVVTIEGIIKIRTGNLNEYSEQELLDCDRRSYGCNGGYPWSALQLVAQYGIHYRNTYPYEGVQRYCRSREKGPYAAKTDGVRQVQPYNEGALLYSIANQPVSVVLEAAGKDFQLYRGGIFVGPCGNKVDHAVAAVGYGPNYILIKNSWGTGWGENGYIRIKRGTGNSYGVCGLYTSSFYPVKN
# [6] = Primary qHTS for inhibitors of nuclear receptor binding SET domain protein 2 (NSD2) in an isogenic RCH-ACV NSD2 p.E1099K mutant (9B) (AID 1645876); also: nearly all actives have a fitted effect of over 70% in size; also: potency is read from the fitted curve at half-maximal effect
# [7] = Primary qHTS for inhibitors of nuclear receptor binding SET domain protein 2 (NSD2) in an RCH-ACV wild type WT cells (2C) (AID 1645877); also: nearly all actives have a fitted effect of over 70% in size; also: potency is read from the fitted curve at half-maximal effect
# [8] = biological target: Catechol O-methyltransferase (Homo sapiens) (UniProt P21964); assay: Confirmatory Screen for Target Class Profiling of Small Molecule Inhibitors of Methyltransferases (AID 1745852; calls by dose curve; also: potency is read from the fitted curve at half-maximal effect); conditions: MTase-Glo luminescence, SAH detection, recombinant enzyme; measured here: COMT max response; stronger effect = lower value
# Sequence of Catechol O-methyltransferase (Homo sapiens) (P21964 whole entry, looked up): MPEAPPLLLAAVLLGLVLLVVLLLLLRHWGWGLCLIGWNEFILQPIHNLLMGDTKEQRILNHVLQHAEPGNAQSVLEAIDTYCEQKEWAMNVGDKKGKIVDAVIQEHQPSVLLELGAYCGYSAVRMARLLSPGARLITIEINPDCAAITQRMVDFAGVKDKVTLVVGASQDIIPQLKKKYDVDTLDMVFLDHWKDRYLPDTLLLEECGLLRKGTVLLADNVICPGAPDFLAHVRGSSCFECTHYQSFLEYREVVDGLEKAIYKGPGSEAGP
# [9] = biological target: Guanidinoacetate N-methyltransferase (Homo sapiens) (UniProt Q14353); assay: as above; conditions: MTase-Glo luminescence, SAH detection, recombinant enzyme; activity change, negative = inhibition: at 57.3 µM (top of the series) unless noted
# [10] = biological target: Nicotinamide N-methyltransferase (Homo sapiens) (UniProt P40261); assay: as above; conditions: MTase-Glo luminescence, SAH detection, recombinant enzyme; measured here: NNMT max response; stronger effect = lower value
# Sequence of Nicotinamide N-methyltransferase (Homo sapiens) (P40261 whole entry, looked up): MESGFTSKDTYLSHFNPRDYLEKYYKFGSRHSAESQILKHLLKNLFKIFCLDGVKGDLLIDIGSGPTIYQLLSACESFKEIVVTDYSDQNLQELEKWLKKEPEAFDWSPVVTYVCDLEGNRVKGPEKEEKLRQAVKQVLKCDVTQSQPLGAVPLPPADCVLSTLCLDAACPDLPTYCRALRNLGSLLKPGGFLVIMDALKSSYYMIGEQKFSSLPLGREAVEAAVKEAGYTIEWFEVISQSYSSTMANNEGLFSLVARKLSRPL
# [11] = biological target: Phenylethanolamine N-methyltransferase (Homo sapiens) (UniProt P11086); assay: as above; conditions: MTase-Glo luminescence, SAH detection, recombinant enzyme; measured here: PNMT max response; stronger effect = lower value
# Sequence of Phenylethanolamine N-methyltransferase (Homo sapiens) (P11086 whole entry, looked up): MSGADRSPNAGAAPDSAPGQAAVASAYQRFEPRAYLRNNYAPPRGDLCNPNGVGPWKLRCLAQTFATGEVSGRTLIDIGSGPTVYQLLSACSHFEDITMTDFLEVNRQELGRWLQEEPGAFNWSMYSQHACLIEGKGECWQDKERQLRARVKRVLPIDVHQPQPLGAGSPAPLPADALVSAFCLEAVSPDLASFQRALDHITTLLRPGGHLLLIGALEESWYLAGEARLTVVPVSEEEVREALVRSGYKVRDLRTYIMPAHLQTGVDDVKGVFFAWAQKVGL
# [12] = NCATS anti-infectives library activity on HEK293 viability as a counter-qHTS vs the C. elegans viability qHTS (AID 1745854);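 also: HEK293 cells exposed to compounds for 24 hr before the viability read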
# In short: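 Compounds were acoustically plated (several concentrations, 1:5, final up to 41.7 uM), then 1500 HEK293 cells added per well and incubated 24 hr at 37C, 5% CO2. CellTiter-Glo was added and luminescence read after 10 min.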
# [13] = NCATS anti-infectives library activity on the primary C. elegans qHTS viability assay (AID 1745855; calls by dose curve; also: potency is read from the fitted curve at half-maximal effect)
# In short: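 Viability read-out is GFP fluorescence of PE254-GFP-FLuc C. elegans, measured by laser cytometry (488 nm) at day 0, 3 and 7. Ten L1 worms per well were incubated 7 days at 21 °C with compounds and bacterial capsules in S medium.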
smiles,measurement,setting,value
COc1ccc(-c2ccc3c(N4CCOC[C@H]4C)nc(N4CCOC[C@H]4C)nc3n2)cc1CO,Potency,[1],inactive
OC(CN1CCC(Cc2ccc(F)cc2)CC1)c1ccc(Cl)cc1 (stereo not drawn),max response,[2],-25.9% (inactive)
same,Potency,[1],inactive
same,Potency,[3],inactive
same,Potency,[4],15.5 nM (active) and 53.5 nM (active)
same,Potency,[5],inactive
same,Potency,Papain (Carica papaya),inactive
same,Potency,[6],inactive
same,Potency,[7],inactive
CCOc1cc(C=C2C(=O)N(c3ccccc3)N=C2C)cc(Cl)c1OCC(=O)OC,Potency,[1],inactive
CCOC(=O)C1=C[C@]2(CC)CCCN3CCc4c(n1c1ccccc41)[C@@H]32,Potency,[1],inactive
same,Potency,[3],inactive
same,Potency,[4],4.9 µM (active)
Oc1ccc(C2CNCCc3c2cc(O)c(O)c3Cl)cc1 (stereo not drawn),max response,[2],-10.9% (inactive)
same,Potency,[1],inactive
same,Potency,[3],inactive
same,Potency,[5],inactive
same,Potency,Papain (Carica papaya),inactive
same,Potency,[6],inactive
same,activity,[8],-77.1%
same,Potency,[9],27.3 µM (active)
same,activity,[10],-15.5%
same,activity,[11],-4.58%
CCOC(=O)C1=C[C@@]2(CC)CCCN3CCc4c(n1c1ccccc41)[C@H]32,Potency,[1],inactive
CCC(=O)N[C@H]1CC[C@H](C(=O)N(C)c2ccc(-c3nc4ccccc4o3)cc2)C1,Potency,[1],inactive
COc1ccc(COc2cc3oc(=O)c4cc(C(C)O)ccc4c3cc2OC)cc1 (stereo not drawn),Potency,[1],inactive
Nc1cccc(S(=O)(=O)N2CCCN(S(=O)(=O)c3ccc4c(c3)OCCO4)CC2)c1,Potency,[1],inactive
CCN(CC)CCCC(C)Nc1ccnc2cc(Cl)ccc12 (stereo not drawn),max response,[2],-9.95% (inactive)
same,Potency,[3],inactive
same,Potency,[6],inactive
same,Potency,[7],inactive
same,activity,[8],-0.478%
same,"activity change, negative = inhibition",[9],2.04% [at 9.47 µM]
same,activity,[10],3.54%
same,activity,[11],0.752%
O=C1CCc2cc(OCCCCc3nnnn3C3CCCCC3)ccc2N1,Potency,[1],inactive
same,Potency,[3],inactive
same,Potency,[4],inactive
same,Potency,[5],6.17 µM (active)
same,Potency,Papain (Carica papaya),inactive
same,Potency,[6],inactive
same,Potency,[7],21.1 µM (active)
Cc1cnc(NC(=O)C2=C(O)c3ccccc3S(=O)(=O)N2C)s1,Potency,[1],inactive
same,Potency,[3],inactive
same,Potency,[4],inactive
same,Potency,[5],11 µM (active) and inactive
same,Potency,[6],inactive
same,Potency,[7],inactive
same,outcome,[12],inactive
CC(=O)Oc1ccccc1C(=O)O,Potency,[1],inactive
same,Potency,[3],inactive
same,Potency,[4],15.5 µM (active)
same,Potency,[5],inactive
same,Potency,Papain (Carica papaya),inactive
same,Potency,[6],inactive
same,outcome,[12],inactive
CNC(=O)c1ccccc1Sc1ccc2c(/C=C/c3ccccn3)n[nH]c2c1,Potency,[1],inactive
same,Potency,[3],inactive
same,Potency,[5],3.47 µM (active)
same,Potency,[6],750 nM (active) and 916 nM (active) and 4.17 µM (active)
same,Potency,[7],531 nM (active) and 1.03 µM (active) and 833 nM (active)
C#Cc1cccc(Nc2ncnc3cc(OCCOC)c(OCCOC)cc23)c1,Potency,[1],inactive
same,Potency,[3],inactive
same,Potency,[4],inactive
same,Potency,[5],inactive
same,Potency,[6],8.41 µM (active)
same,Potency,[7],9.44 µM (active)
same,Potency,[13],inactive
Clc1cccc(Cl)c1NC1=NCCN1,Potency,[1],inactive
same,Potency,[3],inactive
same,Potency,[5],inactive
same,Potency,Papain (Carica papaya),inactive
same,Potency,[6],inactive
NCCCC(N)(C(=O)O)C(F)F (stereo not drawn),Potency,[1],inactive
same,Potency,[3],inactive
same,Potency,Papain (Carica papaya),inactive
same,Potency,[6],inactive
same,Potency,[7],inactive
CCCC(CCC)C(=O)O,Potency,[1],inactive
same,Potency,[3],inactive
same,Potency,[4],inactive
same,Potency,[5],inactive
same,Potency,Papain (Carica papaya),inactive
same,Potency,[6],inactive
same,Potency,[7],inactive
same,outcome,[12],inactive
CC(C[N+](C)(C)C)OC(N)=O (stereo not drawn),Potency,[1],inactive
same,Potency,[3],inactive
same,Potency,[4],inactive
same,Potency,[5],inactive
same,Potency,Papain (Carica papaya),inactive
same,Potency,[6],inactive
same,Potency,[7],inactive
CCCc1nn(C)c2c(=O)[nH]c(-c3cc(S(=O)(=O)N4CCN(C)CC4)ccc3OCC)nc12,Potency,[1],inactive
same,Potency,[3],inactive
same,Potency,[4],inactive
same,Potency,[5],13.5 µM (active)
same,Potency,Papain (Carica papaya),inactive
same,Potency,[6],inactive
same,Potency,[7],10.6 µM (active) and inactive
NCCc1ccc(O)c(O)c1,Potency,[1],inactive
same,Potency,[3],inactive
same,Potency,[4],inactive
same,Potency,[5],inactive
same,Potency,Papain (Carica papaya),inactive
same,Potency,[6],inactive and 23.5 µM (active)
Cc1ccc(N(CC2=NCCN2)c2cccc(O)c2)cc1,Potency,[1],inactive
same,Potency,[3],inactive
same,Potency,[4],0.309 µM (active)
same,Potency,[5],inactive
same,Potency,Papain (Carica papaya),inactive
same,Potency,[6],inactive
Cc1oncc1C(=O)Nc1ccc(C(F)(F)F)cc1,Potency,[1],inactive
same,Potency,[3],inactive
same,Potency,[5],13.8 µM (active)
same,Potency,Papain (Carica papaya),inactive
same,Potency,[6],10.6 µM (active) and 16.6 µM (active)
same,Potency,[7],10.6 µM (active) and 14.8 µM (active)
C[C@]12CCC(=O)C=C1CC[C@@H]1[C@@H]2[C@@H](O)C[C@@]2(C)[C@H]1CC[C@]2(O)C(=O)CO,Potency,[1],inactive
same,Potency,[3],inactive
same,Potency,[4],inactive
same,Potency,[5],inactive
same,Potency,Papain (Carica papaya),inactive
same,Potency,[6],inactive
Cc1cn[nH]c1,Potency,[1],inactive
same,Potency,[3],inactive
same,Potency,Papain (Carica papaya),inactive
same,Potency,[6],inactive
same,Potency,[7],inactive
Nc1ccc(S(=O)(=O)Nc2ccnn2-c2ccccc2)cc1,Potency,[1],inactive
same,Potency,[3],inactive
same,Potency,[4],inactive
same,Potency,[6],inactive
same,Potency,[7],inactive
c1ccc([C@H]2CN3CCSC3=N2)cc1,Potency,[1],inactive
same,Potency,[3],inactive
same,Potency,[4],30.9 µM (active)
same,Potency,[5],inactive
same,Potency,Papain (Carica papaya),inactive
same,Potency,[6],inactive
same,outcome,[12],inactive
same,Potency,[13],5.15 µM (active)
NNCCc1ccccc1,Potency,[1],inactive
same,Potency,[3],inactive
same,Potency,[4],5.49 µM (active)
same,Potency,Papain (Carica papaya),inactive
same,Potency,[6],inactive
CN(C(=O)c1ccc(F)cc1C(F)(F)F)C1CCN(c2nnc(-c3ccnn3C)c3ccccc23)CC1,Potency,[1],inactive
same,Potency,[4],inactive
CCCCNc1cc(C(=O)O)cc(S(N)(=O)=O)c1Oc1ccccc1,Potency,[1],inactive
same,Potency,[3],inactive
same,Potency,Papain (Carica papaya),20 µM (active)
same,Potency,[6],inactive
